# Many of the other results were omitted from the sample, so hits are more common in it than they were.
# Lassa entry inh: inhibitors of Lassa virus binding or cell entry; Lassa virus pseudotype entry inhibition, cell reporter; Potency, µM (top dose mostly 37.9 µM), inactives show at the highest dose activity change, negative = inhibition, usual class: inhibitors; hit rate 1.2% among 300,000; AID 540256; calls by dose curve; tested in HEK293 cells; further: potency means the concentration at half of the fitted maximal effect; on the % scale 0 is the no-effect control and ±100 the full control effect; nearly all actives have a fitted effect of over 50% in size
# Vaccinia mCherry: vaccinia inhibition (mCherry reporter); Vaccinia virus mCherry reporter infection, fluorescence; Potency, µM (doses to about 36.5 µM), for inactives: top-dose activity change, negative = inhibition, hits mostly inhibitors; hit rate 0.63% among 310,000; AID 720579; calls by dose curve; tested in A549 cells; further: potency means the concentration at half of the fitted maximal effect; on the % scale 0 is the no-effect control and ±100 the full control effect; nearly all actives have a fitted effect of over 35% in size
# Shiga inhibitor: blocks Shiga toxin action in Vero cells | Vero cells, Shiga toxin protein synthesis inhibition reporter | inhibition, % at 38.7 µM | hit rate 9.2% among 290,000 | AID 2315; in the data active means inhibition mostly above about 28%, no sharp cut-off; inactive means mostly below about 43%; further: 0% is about no effect
# Cycloheximide cs: counter-screen hit for Shiga toxin inhibitors, cycloheximide; hit rate 12% among 300,000; max response, %; cell reporter, cycloheximide protein synthesis inhibition counterscreen; in the data active means max response mostly above about 13%, no sharp cut-off; inactive means mostly below about 14%; further: read at 38.3 µM for the half of the compounds with a filed dose; 0% is about no effect
# Vaccinia Venus: vaccinia inhibition (Venus reporter). AID 720580. Potency, µM (doses to about 36.5 µM), inactives show at the highest dose activity change, negative = inhibition, hits mostly inhibitors. Vaccinia virus Venus reporter expression, fluorescence. hit rate 0.46% among 330,000; calls by dose curve; tested in A549 cells; further: potency means the concentration at half of the fitted maximal effect; on the % scale 0 is the no-effect control and ±100 the full control effect; nearly all actives have a fitted effect of over 30% in size
# MARV entry inh: blocks Marburg virus binding to or entry into cells. Marburg virus pseudotyped entry inhibition, cell reporter. Potency, µM (titrated, usually from 37.8 µM), for inactives: top-dose activity change, negative = inhibition, actives largely listed as inhibitors. hit rate 1.8% among 300,000. AID 540276; calls by dose curve; tested in HEK293 cells; further: potency means the concentration at half of the fitted maximal effect; on the % scale 0 is the no-effect control and ±100 the full control effect
# Starred values were filed as active, the others as inactive; i = inactive; ? = inconclusive; . = no result given; [ ] = another dose, or the depositor's remark.
SMILES,Lassa entry inh,Vaccinia mCherry,Shiga inhibitor,Cycloheximide cs,Vaccinia Venus,MARV entry inh
COc1cc(/C=C/C(=O)Nc2ccc(OC)c(S(=O)(=O)N3CCOCC3)c2)ccc1OC(F)F,13µM*,?,.,.,?,?
COC(=O)CSc1[nH]c2ccccc2c1[N+](=O)[O-],.,.,-4,-3,.,.
CC1(C)CC(=O)/C(=N/Nc2ccc(Cl)cc2)CO1,.,.,93*,32*,.,.
Cc1cccc(C(=O)c2c(N)sc3c2CCCC3)c1,4%,-2%,19,9,-4%,-22%
Cc1ccsc1/C=N/NC(=O)CO,.,.,-4,-4,.,.
Cn1c(C(=O)NCc2ccccc2Cl)cc2sc(Cl)cc21,.,-10%,.,.,-7%,3.2µM*
CC(C)(C)C(=O)Cn1ncc(NC2CC2)c(Br)c1=O,4%,.,14,13*,7%,-3%
COc1ccc(-n2c(O)c(/C(C)=N/Nc3ccccc3)c(=O)[nH]c2=O)cc1,?,-24%,1,-2,7%,?
O=C1OCc2cccc3cccc1c23,6%,.,-8,-4,.,-15%
CCCCn1c(=O)c2oc3ccccc3c2n(Cc2cccc(C)c2)c1=O,16%[46.1 µM],-11%,.,.,-3%,.
CC(=O)Nc1cc(C)c2nc(NC(C)=O)sc2c1,9%,-19%,60*,30*,-7%,19%
COc1ccc(NC(=O)CSc2nccc(C)n2)cc1,9%,.,2,6,-8%,11%[46.1 µM]
CC(C)Cn1c(N)c(C(=O)COC(=O)c2ccc(O)cc2)c(=O)n(C)c1=O,.,-12%,18,-6,-14%,.
Cc1cc(OCC(=O)NCCCN(C)C)cc(C)c1Br,-1%,.,-24,-6,-13%,-5%
O=C(c1ccc2c(=O)n3c(nc2c1)CCCCC3)N1CCN(c2ccccc2)CC1,-13%,-5%,-9,0,-7%,1%[46.1 µM]
Cc1ccccc1OCC(=O)Nc1ccc2c(c1)OCCO2,.,.,108*,51*,.,.
COc1ccc(NC(=O)c2ccccc2C)cc1,?,-5%,.,34*,3%,?
COc1ccc(C(=O)Nc2nccs2)cc1OC,17%,-7%,116,28*,3%,9%
COc1ccccc1NC(=O)N1CCN(c2nnc(C)c3c(C)n(-c4ccccc4)nc23)CC1,-5%[46.1 µM],-21%,.,.,-19%,.
CCN1CCc2c(sc(NC(=O)c3ccc(S(=O)(=O)N4CCOCC4)cc3)c2C(=O)OC)C1,?,?,29,-5,-29%,10µM*
Cc1nc2ccc(NC(=O)c3cccs3)cc2s1,5%[46.1 µM],-13%,98*,45*,-6%,13%[46.1 µM]
Cc1ccc(OCC(=O)NC(=S)Nc2ccc(S(=O)(=O)Nc3cc(C)on3)cc2)c(Br)c1,9%,-13%,-10,-4,-7%,18%
CCc1cc2c(=O)oc(-c3ccccc3F)nc2s1,.,.,.,14*,.,.
Cc1ccc(NC(=S)N2CCCC2)cc1C,27%[46.1 µM],-21%,33,25*,-5%,?
COc1ccccc1C1c2ccc3ccccc3c2Oc2ncn(CCCO)c(=N)c21 (configuration not stated),?,?,-19,-8,-26%,?
SMILES,Lassa entry inh,Vaccinia mCherry,Shiga inhibitor,Cycloheximide cs,Vaccinia Venus,MARV entry inh
COc1ccc(-n2nc3ccccc3n2)cc1,1%,.,53,24*,.,23%
COc1ccc(CC(=O)N/N=C/c2ccc(-c3cccc(C(=O)O)c3)o2)cc1OC,.,.,195*,71*,.,.
CCOC(=O)c1cccc(Nc2nc(-c3cccnc3)nc3ccccc23)c1,?,.,-11,-2,22µM*,?
COc1ccc(C(=O)N(Cc2nc(-c3ccc(C)cc3)no2)C2CCCCC2)cc1OC,?,-23%,-8,12,-23%,?
COc1ccc(/C=N/Nc2ccc([N+](=O)[O-])cc2)cc1Cn1cc([N+](=O)[O-])cn1,-16%,-27%,43,11*,-19%,5%
Cc1cccc(-c2nnc(N)s2)c1,20%,.,21,7,?,9%
Cc1ccc(CN2CCc3c(OCc4ccc(F)cc4)cccc3C2=O)cc1,7.1µM*,?,9,-1,?,?
Cc1nc(C)c(-c2csc(Nc3ccccn3)n2)s1,.,.,112*,49*,.,.
CCOc1ccc(NC(=O)Cc2ccccc2)cc1,-1%,-9%,104*,93*,-8%,?
COc1ccc(CCNC(=O)c2nonc2N)cc1OC,?,.,-4,-1,.,7%
COc1ccc(N2C(=O)[C@H]3CCC=C[C@H]3[C@@H]2c2ccccc2Br)cc1,.,i,i,1,-6%,.
Cc1cc(-n2c(C)cc(C(=O)CSc3nncn3C)c2C)no1,-7%[46.1 µM],i,.,.,-15%,11%[46.1 µM]
COc1ccc(-c2cn3nc4c(nc3n2)CCCC4)cc1,?,.,48*,26*,-11%,5.6µM*
Cc1sc2nc(C)n(/N=C/c3ccc(O)cc3O)c(=O)c2c1C,.,24%,19,-1,-11%,.
COc1ccc(C(=O)N/N=C/c2ccc(OC(=O)c3ccccc3)cc2)cc1,27%,-8%,19,-1,-5%,0%
OC[C@H]1OC(O)[C@@H](O)[C@@H](O)[C@H]1O (some centres not stated),.,.,17,-4,.,.
O=c1c2ccccc2oc2ccc(C#CC3(O)CCCCC3)cc12,.,-25%,.,.,-21%,.
Cc1ccc(C(=O)NC(C)C(c2cccs2)N2CCCC2)s1 (configuration not stated),-4%,-12%,-5,-1,-2%,-5%[46.1 µM]
CC(C)CO/N=C1\C[C@@H](O)[C@@H](O)[C@@H]2[C@@H]3C(=O)N(C4CCCCC4)C(=O)[C@@H]3CC[C@H]12,.,.,.,.,.,-20%[14.2 µM]
COc1ccc(Cl)cc1C(=O)Nc1ccc2c(c1)OCO2,9%,-11%,87*,44*,2%,28%
CCOc1ccc(-c2ccc(SCC(=O)Nc3nnc(CC)s3)nn2)cc1,.,-15%,50,5,1%,?
COCCNC(=O)c1n[nH]c2ccccc12,-2%[46.1 µM],-15%,57,31*,-15%,?
Cc1ccc(NC(=O)c2sc3nc(C)cc(C)c3c2N)cc1,?,-21%,125*,51*,-23%,?

# Bioassay records deposited in PubChem by National Center for Advancing Translational Sciences (NCATS).
